# According to the supplement of paper PMC9023506:
# Counter-ions that a name gives are not always drawn.
# Experiments:
# Details in all cases: 10 µM; exposure time: 3 h pre-incubation + 3 h imaging
# [1] = test system: Danio rerio larvae (5 dpf); experiment: habituation to 1-s acoustic pulses, difference vs DMSO (percentage points (treated minus DMSO)); higher = more of the behaviour than the DMSO vehicle control
# How it was run: (§1)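 Five-days-post-fertilisation wild-type zebrafish larvae were held in 96-well ProxiPlates and exposed to each library drug at a final 10 µM, diluted 1000× from DMSO stocks into egg water, with 48 larvae per drug. Exposure lasted 3 h before and 3 h during imaging at 28.5 °C, with images taken every 6 s across a 3-h program of rest, moving coloured lines and acoustic pulses. An ImageJ macro scored movement and upper-half location, and each behaviour score is the treated-group mean minus the vehicle-group mean, expressed in percentage points.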
# [2] = test system: Danio rerio larvae (5 dpf); experiment: optomotor response to blue moving lines, difference vs DMSO (percentage points (treated minus DMSO)); higher = more of the behaviour than the DMSO vehicle control
# How it was run: as §1
# [3] = test system: Danio rerio larvae (5 dpf); experiment: optomotor response to fast red moving lines, difference vs DMSO (percentage points (treated minus DMSO)); higher = more of the behaviour than the DMSO vehicle control
# How it was run: as §1
# [4] = test system: Danio rerio larvae (5 dpf); experiment: activity during period 15 (no stimuli), difference vs DMSO (percentage points (treated minus DMSO)); higher = more of the behaviour than the DMSO vehicle control
# How it was run: as §1
# [5] = test system: Danio rerio larvae (5 dpf); experiment: startle response to 20-s acoustic pulses, difference vs DMSO (percentage points (treated minus DMSO)); higher = more of the behaviour than the DMSO vehicle control
# How it was run: as §1
# [6] = test system: Danio rerio larvae (5 dpf); experiment: excitability to 1-s acoustic pulses, difference vs DMSO (percentage points (treated minus DMSO)); higher = more of the behaviour than the DMSO vehicle control
# How it was run: as §1
# [7] = test system: Danio rerio larvae (5 dpf); experiment: optomotor response to green moving lines, difference vs DMSO (percentage points (treated minus DMSO)); higher = more of the behaviour than the DMSO vehicle control
# How it was run: as §1
compound,measurement,setting,value
CN(C)C(=N)NC(=N)N [Metformin hydrochloride],habituation to 1-s acoustic pulses,[1],0.867
same,optomotor response to blue moving lines,[2],22.6
same,optomotor response,[3],10.2
Cn1nnc2c(C(N)=O)ncn2c1=O [Temozolomide],activity during period 15,[4],2.03
same,optomotor response to blue moving lines,[2],3.81
same,startle response to 20-s acoustic pulses,[5],2.71
COc1cccc2c1C(=O)c1c(O)c3c(c(O)c1C2=O)C[C@@](O)(C(=O)CO)C[C@@H]3O[C@H]1C[C@H](N)[C@H](O)[C@H](C)O1 [Doxorubicin hydrochloride],excitability to 1-s acoustic pulses,[6],13.8
same,optomotor response to blue moving lines,[2],3.86
COc1c(C)c2c(c(O)c1C/C=C(\C)CCC(=O)OCCN1CCOCC1)C(=O)OC2 [Mycophenolate mofetil],excitability to 1-s acoustic pulses,[6],0.817
same,optomotor response to blue moving lines,[2],16.8
same,startle response to 20-s acoustic pulses,[5],3.73
CC(C)c1nc(CN(C)C(=O)N[C@H](C(=O)N[C@@H](Cc2ccccc2)C[C@H](O)[C@H](Cc2ccccc2)NC(=O)OCc2cncs2)C(C)C)cs1 [Ritonavir],optomotor response to green moving lines,[7],-6.36
CCCc1nc2c(C)cc(-c3nc4ccccc4n3C)cc2n1Cc1ccc(-c2ccccc2C(=O)O)cc1 [Telmisartan],optomotor response to blue moving lines,[2],8.47
same,startle response to 20-s acoustic pulses,[5],3.69
CC(C)C(=O)OCC(=O)[C@@]12O[C@H](C3CCCCC3)O[C@@H]1C[C@H]1[C@@H]3CCC4=CC(=O)C=C[C@]4(C)[C@H]3[C@@H](O)C[C@@]12C [Ciclesonide],habituation to 1-s acoustic pulses,[1],-1.43
same,optomotor response to blue moving lines,[2],-2.62
Nc1nc(NC2CC2)c2ncn([C@H]3C=C[C@@H](CO)C3)c2n1 [Abacavir hemisulfate],habituation to 1-s acoustic pulses,[1],3.08
same,optomotor response to blue moving lines,[2],2.71
same,optomotor response to green moving lines,[7],6.07
same,startle response to 20-s acoustic pulses,[5],6.56
C=CC(=O)N1CCC[C@@H](n2nc(-c3ccc(Oc4ccccc4)cc3)c3c(N)ncnc32)C1 [Ibrutinib],activity during period 15,[4],-4.55
same,optomotor response to green moving lines,[7],-2.12
same,startle response to 20-s acoustic pulses,[5],3.06
C#C[C@]1(O)CC[C@H]2[C@@H]3CCC4=CC(=O)CC[C@@H]4[C@H]3CC[C@@]21CC [Levonorgestrel],habituation to 1-s acoustic pulses,[1],-7.34
same,optomotor response to blue moving lines,[2],19.5
same,startle response to 20-s acoustic pulses,[5],-4.51
same,optomotor response,[3],9.62
CC(C)[C@H]1CC[C@H](C(=O)N[C@H](Cc2ccccc2)C(=O)O)CC1 [Nateglinide],habituation to 1-s acoustic pulses,[1],0.774
same,optomotor response to blue moving lines,[2],11.9
same,startle response to 20-s acoustic pulses,[5],3.57
CCCc1nc(C(C)(C)O)c(C(=O)O)n1Cc1ccc(-c2ccccc2-c2nnn[nH]2)cc1 [Olmesartan],optomotor response to blue moving lines,[2],3.07
same,optomotor response,[3],-5.64
COc1ccc(C[C@@H](C)NC[C@H](O)c2ccc(O)c(NC=O)c2)cc1 [Arformoterol tartrate],excitability to 1-s acoustic pulses,[6],5.34
same,activity during period 15,[4],46.5
same,optomotor response to blue moving lines,[2],-4.26
Cc1ccc(N(CC2=NCCN2)c2cccc(O)c2)cc1 [Phentolamine Mesylate],activity during period 15,[4],4.99
same,optomotor response to blue moving lines,[2],16.3
NC(=O)c1ncn([C@@H]2O[C@H](CO)[C@@H](O)[C@H]2O)n1 [Ribavirin],excitability to 1-s acoustic pulses,[6],-0.206
same,optomotor response to blue moving lines,[2],9.25
same,optomotor response,[3],0.429
CC(C)(C)NC(=O)[C@@H]1C[C@@H]2CCCC[C@@H]2CN1C[C@@H](O)[C@H](Cc1ccccc1)NC(=O)[C@H](CC(N)=O)NC(=O)c1ccc2ccccc2n1 [Saquinavir mesylate],optomotor response to green moving lines,[7],-3.04
CCC(=O)O[C@]1(C(=O)SCF)[C@H](C)C[C@H]2[C@@H]3C[C@H](F)C4=CC(=O)C=C[C@]4(C)[C@@]3(F)[C@@H](O)C[C@@]21C [Fluticasone propionate],habituation to 1-s acoustic pulses,[1],3.04
same,optomotor response to blue moving lines,[2],-10.1
same,optomotor response to green moving lines,[7],2.35
CC(C)n1c(/C=C/C(O)CC(O)CC(=O)O)c(-c2ccc(F)cc2)c2ccccc21 (stereo not given) [Fluvastatin sodium],habituation to 1-s acoustic pulses,[1],4.04
same,activity during period 15,[4],5.99
same,optomotor response to green moving lines,[7],-3.1
CC(C)OC(=O)C(C)(C)Oc1ccc(C(=O)c2ccc(Cl)cc2)cc1 [Fenofibrate],activity during period 15,[4],6.23
same,optomotor response to green moving lines,[7],8.84
same,optomotor response,[3],19.2
